Test results from PubChem BioAssay AID1345085 (National Center for Advancing Translational Sciences (NCATS), 2018).
Results filed as inconclusive are left out. Calls of active or inactive are those of the source. Calls follow the shape of the dose curve; as a rule, active = well fitted cell-killing curve with a large enough effect; inconclusive = small, poorly fitted or top-dose-only effect, or effect the other way; inactive = no such curve, though single readings can be large or run the other way.
Also: nearly all actives have a fitted effect of over 55% in size.
Potency is read from the fitted curve at half-maximal effect.

Each molecule was assayed on PA-1 (assay: Confirmatory qHTS for gynecologic anti-cancer compounds from libraries of approved drugs and bioactive compounds). Conditions: gynecologic cancer cell panel viability, ATPlite luminescence, 48 h; series mostly up to 57.6 µM.
In short: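 ATP-based luminescent viability (ATPlite) after 48 h drug treatment at 37 °C, 5% CO2, across 57.5 uM–0.977 nM in 1:3 steps. Cells seeded at 1,000 per well 16 h beforehand; IC50 values computed, HEK 293T as selectivity control.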
With `COc1ccc(-c2nc3ccc(C4=NNC(=O)CC4C)cc3[nH]2)cc1` (centres undefined) the Potency was 21700 nM (active). In the case of `CCS(=O)(=O)c1cccc(-c2cc(C(=O)NC3CCN(C)CC3)c(C)c3[nH]c4ncc(C)cc4c23)c1`, the Potency is reported as 1060 nM (active). For `O=C(c1ccc(F)c(F)c1Nc1ccc(I)cc1F)N1CC(O)([C@@H]2CCCCN2)C1`, the Potency was 15300 nM (active). `Cc1cc(CN2CCN(c3c(Br)cnc4nc(-c5ccc(N6CCN(C)CC6)cc5)[nH]c34)CC2)no1` was tested, and the Potency was 17200 nM (active). With `NS(=O)(=O)OC[C@@H]1C[C@@H](n2ccc3c(N[C@H]4CCc5ccccc54)ncnc32)C[C@@H]1O` the Potency was 685 nM (active). With `CN1CCN(Cc2ccc(NC(=O)Nc3ccc(Oc4cc(NC(=O)C5CC5)ncn4)cc3)cc2C(F)(F)F)CC1` the Potency was 193 nM (active). `CC(Oc1ccc2[nH]nc(/C=C/c3cnn(CCO)c3)c2c1)c1c(Cl)cncc1Cl` (centres undefined) was tested, and the Potency was 1930 nM (active). For `CN(C)CC/C=C1\c2ccccc2COc2ccccc21`, the Potency was “inactive”. In the case of `Nc1nc(=S)c2[nH]cnc2[nH]1`, the Potency is reported as 6850 nM (active). For `CCN(CC)CCCC(C)Nc1ccnc2cc(Cl)ccc12` (centres undefined), the Potency was “inactive”. With `Cc1cnc(Nc2ccc(OCCN3CCCC3)cc2)nc1Nc1cccc(S(=O)(=O)NC(C)(C)C)c1` the Potency was 4320 nM (active). In the case of `CC(=O)O[C@H]1C(=O)[C@@]2(C)[C@H]([C@H](OC(=O)c3ccccc3)[C@]3(O)C[C@H](OC(=O)[C@H](O)[C@@H](NC(=O)c4ccccc4)c4ccccc4)C(C)=C1C3(C)C)[C@]1(OC(C)=O)CO[C@@H]1C[C@@H]2O`, the Potency is reported as 9.2 nM (active). In the case of `CCC1=CC2CN(C1)Cc1c([nH]c3ccccc13)[C@@](C(=O)OC)(c1cc3c(cc1OC)N(C)[C@H]1[C@@](O)(C(=O)OC)[C@H](OC(C)=O)[C@]4(CC)C=CCN5CC[C@]31[C@@H]54)C2` (some centres undefined), the Potency is reported as 53 nM (active). With `Cc1ccc(C(=O)N(CCCN)C(c2oc3cc(Cl)ccc3c(=O)c2Cc2ccccc2)C(C)C)cc1` (centres undefined) the Potency was 13.7 nM (active).
